TRHR ag – TRH receptor (human) agonism | activation, % at 2 µM | P34981 | TRHR cells, calcium flux fluo-8, FDSS agonist mode | 360,000 compounds, 0.18% hits; also: 0% is about no effect
Target sequence (P34981 whole entry, looked up): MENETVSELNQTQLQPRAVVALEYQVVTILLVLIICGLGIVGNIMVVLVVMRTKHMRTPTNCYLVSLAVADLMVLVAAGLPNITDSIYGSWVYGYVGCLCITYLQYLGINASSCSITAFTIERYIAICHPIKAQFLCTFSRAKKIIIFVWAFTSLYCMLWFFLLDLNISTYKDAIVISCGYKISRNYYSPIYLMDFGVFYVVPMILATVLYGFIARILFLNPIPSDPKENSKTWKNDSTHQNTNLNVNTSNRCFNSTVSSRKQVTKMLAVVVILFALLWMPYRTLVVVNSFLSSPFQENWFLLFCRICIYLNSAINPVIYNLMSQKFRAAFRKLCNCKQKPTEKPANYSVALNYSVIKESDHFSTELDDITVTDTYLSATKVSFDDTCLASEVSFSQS
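In this calcium-flux screen, cells bearing human TRHR are dye-loaded with fluo-8, baselined for 10 cycles, then exposed to library compounds; positive kinetic calcium responses during the agonist phase mark hits, with TRH as control.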
D1 antag – blocks dopamine activation of the human D1 receptor; AID 504652; HEK293 TREx D1 cells, calcium flux, dopamine EC80; hits give low values; 360,000 compounds, 3.2% hits; activity change, negative = inhibition, % at 10 µM; P21728; in the data active = activity change below about -30%; also: % is scaled to controls: 0 for no effect and ±100 for the full control effect
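Allosteric or orthosteric antagonism assessed as attenuation of the calcium response to EC80 dopamine, added 180 s after compound, in induced HEK293 Trex D1 cells loaded with no-wash calcium dye.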
D1 ag – agonists of human D1 dopamine receptor | HEK293 T-REx D1 cells, calcium flux, agonist mode | activation, % at 2 µM | 360,000 compounds, 1% hits | AID 504660; also: 0% is about no effect
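Tetracycline-induced HEK293 TREx D1 cells, force-coupled to calcium signalling, were dye-loaded with a no-wash calcium kit. Compound was pin-added after a 10 s baseline. Fluorescence was read kinetically at 1 cycle/s for 180 s, with calcium rises flagged as agonism.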
D1 potentiator – potentiators of human D1 dopamine receptor | HEK293 TREx D1 cells, calcium flux, dopamine EC20 potentiation | potentiation, % at 10 µM | 360,000 compounds, 0.036% hits | AID 504651; in the data active = potentiation above about 30%; also: 0% is about no effect
TRHR enhancer – allosterically enhances the human TRH receptor | P34981 | TRHR cells, fluo-8 calcium fluorescence, EC20 TRH enhancement | enhancement, % at 2 µM | 360,000 compounds, 0.66% hits; in the data active = enhancement above about 30%; also: 0% is about no effect
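TRHR-expressing cells loaded with fluo-8 calcium dye were read kinetically (ex 480/em 530) during compound addition, then stimulated with an EC20 of TRH (10 nM final). Enhancement of the Gq-mediated intracellular calcium response was scored.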
Active calls of the source: *; / = no result given; ! = repeats disagree. Hits are enriched below; roughly 4.7% of the tested compounds scored in any of these assays. Rule as the data show it, unless noted: active = activation above about 30%; inactive = the rest.

SMILES	TRHR ag	D1 antag	D1 ag	D1 potentiator	TRHR enhancer
O=[N+]([O-])c1cccnc1N1CCC(c2cc(-c3ccc(Cl)cc3)n[nH]2)CC1	0	-33*	3	0	-8
CC(=O)Nc1ccc(Nc2ncnc3c2cnn3-c2ccc(C)cc2C)cc1	0	/	-2	-4	-9
CC(C)C(=O)Nc1ccc(Sc2ccc(F)cc2)cc1	1	-50*	11	-10	-3
Cc1ccc(NC(=O)COc2ccccc2CNC(C)(C)CC(C)(C)C)cc1	2	-6	62*	-5	6
COc1ccc(/C=C/C(=O)OCC(=O)Nc2cc(C(N)=O)cc(C(N)=O)c2)cc1	0	-11	1	-3	-6
CCOc1cc(C(=O)NCCN2C(=O)S/C(=C\c3cccnc3)C2=O)cc(OCC)c1OCC	-1	-49*	4	-5	5
Cc1c(/C=N/Nc2ccc(F)cc2)c(O)n(C)c(=O)c1C#N	2	-14	3	-3	8
COc1cccc(NC(=O)c2sc3nc(C)c(C(=O)Nc4ccc(C)cc4C)c(-c4ccco4)c3c2N)c1	8	-11	36*	-1	4
Cc1cccc(NC(=O)c2sc3nc4c(cc3c2N)CN(Cc2ccccc2)CC4)c1	0	0	3	-2	2
CCN(CC)C(=O)Cn1c(=O)n(CC2CCC(C(=O)NC)CC2)c(=O)c2sccc21 (stereo not given)	-1	-6	0	-2	9
COc1ccccc1N1CCN(c2nc3ccc(C)cc3nc2-n2nc(C)cc2C)CC1	-1	4	1	-3	-23
COc1ccc(C(=O)NCc2ccc3c(c2)CCN3C(=O)c2ccncc2)cc1	-1	-10	-1	4	-3
Cc1cccc(N2CCN(C(=O)/C=C/c3cccs3)CC2C)c1 (stereo not given)	0	7	0	-3	-6
Cc1ccc(NC(=O)C(NC2CCCc3ccccc32)c2ccccc2)c([N+](=O)[O-])c1 (stereo not given)	0	15	4	2	5
COc1cc(C)c(S(=O)(=O)n2ccc(C)n2)cc1C	-1	-32*	0	-2	-14
Cc1cccn2c(=O)cc(CSc3nnc(NC(=O)c4ccc(F)cc4)s3)nc12	0	-3	0	0	-3
CCOC(=O)c1ccc(CN(Cc2ccc(Cl)cc2Cl)S(=O)(=O)c2ccc(F)c(C)c2)cc1	4	-32*	45*	0	-6
Cc1c(Cl)cccc1NC(=O)CSc1nc(=O)[nH]c2c1CCCC2	0	/	-1	4	0
Cn1c(=O)n(C)c2cc(N3CCCC3)c(NC(=O)Nc3ccccc3)cc21	1	-11	0	-1	-7
CN(Cc1ccccc1)C(=O)c1nc2ccccn2c1CN1CCc2sccc2C1	-1	-33*	3	-4	-6
CC(=O)c1cccc(NC(=O)Cn2c(-c3cncs3)nc3ccccc32)c1	-2	-5	1	1	1
CCc1nn2c(=O)c(S(=O)(=O)Nc3ccc(C)c(C)c3)c(C)nc2s1	1	-9	11	-1	16
COc1cc(F)cc(-c2ccc3c(c2)c(-c2cccs2)c(-c2cc(OC)cc(OC)c2)n3C)c1	5	/	42*	-6	-1
CCc1ccccc1NC(=O)COc1cccc(-n2cnnn2)c1	-2	-20	44*	/	7
CCCCC(=O)Nc1ccc(C(=O)Nc2ccc(OC)cc2[N+](=O)[O-])cc1	13	-18	41*	-2	8
SMILES	TRHR ag	D1 antag	D1 ag	D1 potentiator	TRHR enhancer
CCOc1cc(C)c(C(C)C)cc1S(=O)(=O)N1CCN(C)CC1	1	-2	2	11	-6
CCOc1ccccc1C(=O)NCC(=O)Nc1ccc(-c2ccccc2)cc1	1	5	0	-2	6
COc1ccccc1/C=N/NC(=O)c1c(-c2ccccc2)noc1C	-2	5	-2	-8	-2
Oc1ccccc1-c1nnc(-c2ccc(C(F)(F)F)cc2)o1	0	-13	5	-3	4
Cc1cc(C)c2c(=O)nc(SCc3ccccc3C)n(C3CC3)c2n1	0	2	0	-1	2
COc1ccccc1N(CC(=O)N/N=C(\C)c1cccc(Br)c1)S(C)(=O)=O	0	-30*	0	-6	-3
O=C(Cc1ccccc1)N1CCc2ccccc21	-1	-2	2	5	1
COc1cccc(/C=C/C(=O)NNC(=O)c2ccncc2)c1	0	-6	3	-5	-4
CCOC(=O)Cc1csc(NC(=O)Nc2cccc(OC)c2)n1	-2	-33*	14	-4	-2
Cc1cccc(-n2ccnc2SCC(=O)Nc2ccccc2C(F)(F)F)c1	0	-40*	1	-4	-4
O=[N+]([O-])c1ccc(O)c(N=Cc2sc3ccccc3c2O)c1	17	16	27	2	-1
CCOC(=O)c1c(-c2ccccc2)csc1NC(=O)c1nc(S(=O)(=O)CC)ncc1Cl	0	-47*	3	-4	-16
Cc1ccc(C(C)C)c(OCCSc2nc3ccccc3n2CC(O)CO)c1 (stereo not given)	0	1	-1	-5	10
COc1ccc(C(=O)Oc2ccc(C(c3c(C)[nH][nH]c3=O)c3c(C)[nH][nH]c3=O)cc2)cc1	0	-17	24	5	1
COC(=O)COc1ccc2c(c1)O/C(=C\c1ccco1)C2=O	0	-1	3	6	-3
Cc1cccc(N2CCN(C(=O)C3CCN(S(=O)(=O)c4cccs4)CC3)CC2)c1C	-2	-34*	-3	-2	-13
CCOc1cc2c(cc1/C=C/c1noc(C)c1[N+](=O)[O-])OC(C)C2 (stereo not given)	97*	-17	74*	6	5
COc1ccc(S(=O)(=O)N2CCN(c3ccccc3F)CC2)cc1-c1noc(C)n1	74*	-34*	6	-3	-7
CCN(CC)c1ccc2cc(C(=O)Nc3ccccn3)c(=O)oc2c1	37*	-6	30	2	-8
O=C(Nc1ccc(F)cc1)Nc1cc(OCC(F)(F)F)cc(OCC(F)(F)F)c1	2	4	10	-14	-8
Cc1cccc(NC(=O)CC2SC(=NC3CCCCC3)NC2=O)c1 (stereo not given)	0	-33*	2	-1	3
Cc1ccc2ccc3cc(C(=O)N4CCN(c5ccccc5)CC4)nc3c2[nH]1	-1	30	20	-1	24
N/C(=N\OC(=O)COc1ccc2ccccc2c1)c1ccccn1	1	-53*	7	-5	2
CCc1ccc(NCc2cc3cc4c(cc3n(CC(=O)Nc3ccc(Cl)cc3)c2=O)OCO4)cc1	-1	-2	176*	4	3
CC(Sc1ncnc2ccccc12)C(=O)Nc1ccc2c(c1)OCO2 (stereo not given)	0	-33*	7	-13	29
CCOc1cc(/C=C2\SC(=S)N(C(C(=O)O)c3ccccc3)C2=O)ccc1O (stereo not given)	-1	4	172*	1	2
CCN(CC)CCCNC(=O)Cn1cc2c(n1)CCC(C)C2 (stereo not given)	0	-41*	1	-4	-1
